From PubChem BioAssay AID1159580 (chemical genetic matrix, 2015)
“And” between values parts separate entries of the source, which are not always exact repeats. Equal values may be shown once. In all, about 5,500 compounds went through this assay and about 2,000 (36%) were called active. Another 18% or so got no clear call; they are omitted. No stated cut-off is given here; in the data, active means normalized growth mostly below about 0.91 (no sharp cut-off); inconclusive means no clear call, values can overlap the other calls; inactive means mostly above about 0.92. The list shows a part of the results.

Test: chemical genetic growth profiling, strain panel (AID 1159580);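 further: tested at 20 µM; growth read once vehicle control cultures reached saturation at 30 °C; 1 = growth at the plate median or of vehicle wells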
Conditions: growth OD

Measured: normalized growth

CCCNC(C)C(=O)Nc1ccccc1C (stereo unspecified)
inactive: S. cerevisiae deletion strains, locus YJR066W, strain TOR1, stronger effect = lower value 0.979 | S. cerevisiae deletion strains, locus YJR075W, strain HOC1, stronger effect = lower value 1.01 | S. cerevisiae deletion strains, locus YKL009W, strain mrt4, stronger effect = lower value 1 | S. cerevisiae deletion strains, locus YKL068W, stronger effect = lower value 0.99 | S. cerevisiae deletion strains, locus YKL085W, strain MDH1 (second series), stronger effect = lower value 1 | S. cerevisiae deletion strains, locus YKL085W, strain MDH1, stronger effect = lower value 1 | S. cerevisiae deletion strains, locus YKL160W, strain elf1, stronger effect = lower value 1.01 | S. cerevisiae deletion strains, locus YKL190W, strain CNB1, stronger effect = lower value 1 | S. cerevisiae deletion strains, locus YKR001C, strain vps1, stronger effect = lower value 1 | S. cerevisiae deletion strains, locus YKR026C, strain gcn3, stronger effect = lower value 1 | S. cerevisiae deletion strains, locus YKR091W, strain srl3, stronger effect = lower value 1 | S. cerevisiae deletion strains, locus YLL001W, strain dnm1, stronger effect = lower value 1.01 | S. cerevisiae deletion strains, locus YLL026W, stronger effect = lower value 1.01 | S. cerevisiae deletion strains, locus YLL041C, strain sdh2, stronger effect = lower value 0.997 | S. cerevisiae deletion strains, locus YLR027C, strain aat2, stronger effect = lower value 1.01 | S. cerevisiae deletion strains, locus YLR039C, strain RIC1, stronger effect = lower value 1.03 | S. cerevisiae deletion strains, locus YLR058C, strain SHM2, stronger effect = lower value 1.01 | S. cerevisiae deletion strains, locus YLR102C, strain apc9, stronger effect = lower value 0.989 | S. cerevisiae deletion strains, locus YLR113W, strain HOG1, stronger effect = lower value 1.09 | S. cerevisiae deletion strains, locus YLR221C, strain rsa3, stronger effect = lower value 0.988 | S. cerevisiae deletion strains, locus YLR258W, strain gsy2, stronger effect = lower value 0.999 | S. cerevisiae deletion strains, locus YLR262C, strain YPT6 (second series), stronger effect = lower value 1.02 | S. cerevisiae deletion strains, locus YLR262C, strain YPT6, stronger effect = lower value 1.07 | S. cerevisiae deletion strains, locus YLR268W, strain sec22, stronger effect = lower value 0.989 | S. cerevisiae deletion strains, locus YLR320W, strain mms22, stronger effect = lower value 1.01 | S. cerevisiae deletion strains, locus YLR330W, strain CHS5, stronger effect = lower value 1.01 | S. cerevisiae deletion strains, locus YLR342W, strain FKS1 (second series), stronger effect = lower value 0.996 | S. cerevisiae deletion strains, locus YLR342W, strain FKS1, stronger effect = lower value 1.01 | S. cerevisiae deletion strains, locus YLR357W, strain rsc2, stronger effect = lower value 0.981 | S. cerevisiae deletion strains, locus YLR370C, strain arc18, stronger effect = lower value 1.01 | S. cerevisiae deletion strains, locus YLR371W, strain rom2, stronger effect = lower value 0.983 | S. cerevisiae deletion strains, locus YLR384C, strain iki3, stronger effect = lower value 1.01 | S. cerevisiae deletion strains, locus YLR418C, strain cdc73, stronger effect = lower value 0.967 | S. cerevisiae deletion strains, locus YML016C, strain PPZ1, stronger effect = lower value 1.01 | S. cerevisiae deletion strains, locus YML032C, strain rad52, stronger effect = lower value 0.987 | S. cerevisiae deletion strains, locus YML120C, strain ndi1, stronger effect = lower value 1 | S. cerevisiae deletion strains, locus YML124C, strain tub3, stronger effect = lower value 0.989 | S. cerevisiae deletion strains, locus YMR058W, strain fet3, stronger effect = lower value 1 | S. cerevisiae deletion strains, locus YMR078C, strain ctf18, stronger effect = lower value 0.993 | S. cerevisiae deletion strains, locus YMR125W, strain sto1, stronger effect = lower value 1.02 | S. cerevisiae deletion strains, locus YMR129W, stronger effect = lower value 1 | S. cerevisiae deletion strains, locus YMR205C, strain PFK2, stronger effect = lower value 1 | S. cerevisiae deletion strains, locus YMR223W, strain ubp8, stronger effect = lower value 0.972 | S. cerevisiae deletion strains, locus YMR231W, strain pep5, stronger effect = lower value 1.01 | S. cerevisiae deletion strains, locus YMR263W, strain SAP30, stronger effect = lower value 1 | S. cerevisiae deletion strains, locus YMR307W, strain GAS1, stronger effect = lower value 0.949 | S. cerevisiae deletion strains, locus YNL067W, strain RPL9B, stronger effect = lower value 1.02 | S. cerevisiae deletion strains, locus YNL071W, strain lat1, stronger effect = lower value 1 | S. cerevisiae deletion strains, locus YNL153C, strain GIM3, stronger effect = lower value 0.963 | S. cerevisiae deletion strains, locus YNL175C, strain NOP13, stronger effect = lower value 1.01 | S. cerevisiae deletion strains, locus YNL183C, strain NPR1, stronger effect = lower value 1 | S. cerevisiae deletion strains, locus YNL197C, strain WHI3, stronger effect = lower value 1.04 | S. cerevisiae deletion strains, locus YNL209W, strain ssb2, stronger effect = lower value 1 | S. cerevisiae deletion strains, locus YNL224C, strain SQS1, stronger effect = lower value 0.989 | S. cerevisiae deletion strains, locus YNL233W, strain BNI4, stronger effect = lower value 1.03 | S. cerevisiae deletion strains, locus YNL248C, strain rpa49, stronger effect = lower value 1.01 | S. cerevisiae deletion strains, locus YNL250W, strain rad50, stronger effect = lower value 0.983 | S. cerevisiae deletion strains, locus YNL271C, strain bni1, stronger effect = lower value 0.996 | S. cerevisiae deletion strains, locus YNL298W, strain CLA4, stronger effect = lower value 0.985 | S. cerevisiae deletion strains, locus YNL307C, strain MCK1, stronger effect = lower value 0.998 | S. cerevisiae deletion strains, locus YNL322C, strain KRE1 (second series), stronger effect = lower value 1 | S. cerevisiae deletion strains, locus YNL322C, strain KRE1, stronger effect = lower value 1 and 1.02 | S. cerevisiae deletion strains, locus YNR049C, strain mso1, stronger effect = lower value 1.01 | S. cerevisiae deletion strains, locus YNR052C, strain pop2, stronger effect = lower value 0.998 | S. cerevisiae deletion strains, locus YOL006C, strain TOP1, stronger effect = lower value 1.04 | S. cerevisiae deletion strains, locus YOL012C, strain htz1 0.66 | S. cerevisiae deletion strains, locus YOL147C, strain pex11, stronger effect = lower value 0.979 | S. cerevisiae deletion strains, locus YOR001W, strain rrp6, stronger effect = lower value 0.994 | S. cerevisiae deletion strains, locus YOR061W, strain CKA2, stronger effect = lower value 1.02 | S. cerevisiae deletion strains, locus YOR069W, strain VPS5, stronger effect = lower value 1 | S. cerevisiae deletion strains, locus YOR070C, strain gyp1, stronger effect = lower value 1 | S. cerevisiae deletion strains, locus YOR080W, strain dia2, stronger effect = lower value 0.999 | S. cerevisiae deletion strains, locus YOR083W, strain WHI5 (second series), stronger effect = lower value 1.01 | S. cerevisiae deletion strains, locus YOR083W, strain WHI5, stronger effect = lower value 1 | S. cerevisiae deletion strains, locus YOR106W, strain vam3, stronger effect = lower value 1 | S. cerevisiae deletion strains, locus YOR136W, strain idh2, stronger effect = lower value 0.992 | S. cerevisiae deletion strains, locus YOR144C, strain elg1, stronger effect = lower value 0.977 | S. cerevisiae deletion strains, locus YOR184W, strain ser1, stronger effect = lower value 0.968 | S. cerevisiae deletion strains, locus YOR231W, strain MKK1, stronger effect = lower value 1.09 | S. cerevisiae deletion strains, locus YOR265W, strain rbl2, stronger effect = lower value 1.01 | S. cerevisiae deletion strains, locus YOR270C, strain vph1, stronger effect = lower value 0.987 | S. cerevisiae deletion strains, locus YOR290C, strain snf2, stronger effect = lower value 0.992 | S. cerevisiae deletion strains, locus YOR316C, strain cot1, stronger effect = lower value 0.998 | S. cerevisiae deletion strains, locus YPL051W, strain arl3, stronger effect = lower value 1 | S. cerevisiae deletion strains, locus YPL055C, strain LGE1, stronger effect = lower value 1 | S. cerevisiae deletion strains, locus YPL078C, strain atp4, stronger effect = lower value 0.999 | S. cerevisiae deletion strains, locus YPL106C, strain sse1, stronger effect = lower value 0.989 | S. cerevisiae deletion strains, locus YPL240C, strain hsp82, stronger effect = lower value 1.01 | S. cerevisiae deletion strains, locus YPL241C, strain CIN2, stronger effect = lower value 1.01 | S. cerevisiae deletion strains, locus YPL256C, strain CLN2, stronger effect = lower value 1.09 | S. cerevisiae deletion strains, locus YPR119W, strain clb2, stronger effect = lower value 0.99 | S. cerevisiae deletion strains, locus YPR141C, strain kar3, stronger effect = lower value 0.984 | S. cerevisiae deletion strains, locus YPR163C, strain tif3, stronger effect = lower value 0.99 | S. cerevisiae deletion strains, locus YPR167C, strain met16, stronger effect = lower value 0.994 | S. cerevisiae deletion strains, strain wtn01, stronger effect = lower value 0.993 | S. cerevisiae strains, strain wild type, stronger effect = lower value 1.01
